About 3,200 (25%) of roughly 13,000 compounds showed an effect of 50% or more. This is one part of the list.
test system: P. falciparum stage V gametocytes; set-up: BacTiter-Glo ATP luminescence viability of purified stage V gametocytes in 384-well plates, per cent inhibition versus DMSO; details: 48 h, 5 µM; inhibitor

SMILES | % Inhibition [%]
O=C(Nc1cccc(C(F)(F)F)c1)c1cccc(S(=O)(=O)NCC2CCCN(CC3CCCCC3)C2)c1 (stereo not shown) [TCMDC-132770] | 87.2
CCOc1ccccc1C(=O)Nc1cccc(-c2nc3ncccn3c2C)c1 [TCMDC-124461] | 18.92
O=C(Nc1cc(F)cc(F)c1)N[C@H]1CCN(CCCCCNC(=O)C2CC2c2ccc(Cl)c(Cl)c2)C1 (stereo partly shown) [TCMDC-136263] | 23.53
CCCCN1CCN(CCCCNc2c3ccccc3nc3ccccc23)CC1 [TCMDC-137569] | 97.88
CC(C)NC[C@@H](O)[C@H](Cc1ccccc1)NC(=O)c1cc2c3c(c1)c(C(C)C)cn3CCS(=O)(=O)N2C [TCMDC-135532] | 49.45
CCCN1CCN(Cc2ccc(-c3ccc(-c4nc5ccccc5[nH]4)s3)cc2)CC1 [TCMDC-136767] | -1.011
OCC1CCN(Cc2cccc(-c3ccc(-c4nc5ccc(C(F)(F)F)cc5[nH]4)cc3)c2)CC1 [TCMDC-133123] | 76.36
CCOc1cc(Cc2cnc(N)nc2N)cc(OCC)c1OCC [TCMDC-137696] | -8.766
Cc1cc(NCCC(=O)Nc2ccccc2)nc(NCCc2ccccc2)n1 [TCMDC-134772] | 51
CC(C)c1ccc(CN2CCCCC(NC(=O)c3cc(-c4ccccc4F)cs3)C2)cc1 (stereo not shown) [TCMDC-134462] | -8.212
NC(=O)C1CCN(Cc2cccc(-c3ccc(-c4nc5ccc(C(F)(F)F)cc5[nH]4)cc3)c2)CC1 [TCMDC-132691] | -22.66
COc1ccc(CNCCc2cccs2)cc1-c1cccc(S(=O)(=O)NCCN2CCCC2)c1 [TCMDC-132479] | 91.1
Cc1cccc2nc(-c3ccc(-c4ccc(CNCCCN5CCCC5=O)cc4)cc3)[nH]c12.O=C(O)C(F)(F)F [TCMDC-132763] | 3.748
CCOc1ccccc1C(=O)N1CCc2cc3nccc(N4CCN5CCC[C@H]5C4)c3cc21 [TCMDC-140042] | 21.16
CN(C)CCCNc1ncnc2c1[nH]c1ccc(Br)cc12 [TCMDC-124583] | -18.04
COc1ccc(C(=O)C2CC2CN2CC=C(c3c[nH]c4ccc(OC)nc34)CC2)cc1 (stereo not shown) [TCMDC-136873] | 84.74
c1ccc2nc(NCCCCCCCCNc3ccc4ccccc4n3)ccc2c1 [TCMDC-137745] | 26.97
CCN(CC)CCN(Cc1ccc(-c2ccc(C(F)(F)F)cc2)cc1)C(=O)Cn1nc(-c2ccc(C(F)(F)F)cc2)ccc1=O [TCMDC-141575] | 69.38
Cc1cc(C2CCN(CCCCNC(=O)c3ccc(-c4ccc(C(F)(F)F)cc4)cc3)CC2)c(C)cc1OCC(N)=O [TCMDC-138800] | 4.975
CCCCOC(=O)NCCCC[C@H](NC(=O)OC(C)(C)C)C(=O)N[C@H](C(=O)OC(c1ccccc1)c1ccccc1)[C@H]1O[C@@H](n2ccc(=O)[nH]c2=O)[C@@H]2OC(C)(C)O[C@@H]21 [TCMDC-131947] | 9.174
CCC(C)OC(=O)C1=C(C)NC2=C(C(=O)CC(c3ccc(OC)c(OC)c3)C2)C1c1ccc(O)cc1 (stereo not shown) [TCMDC-125619] | 13.43
COc1ccc(N(C)Cc2cnc3nc(N)nc(N)c3n2)cc1 [TCMDC-137682] | 5.189
C[C@@H](Oc1cc(-n2cnc3ccc(OCC4CCN(S(C)(=O)=O)CC4)cc32)sc1C(N)=O)c1ccccc1C(F)(F)F [TCMDC-135685] | 34.9

SMILES | % Inhibition [%]
Fc1cccc(COc2ccc(Nc3ncnc4sc(C#C[C@H]5CCCN5)cc34)cc2F)c1 [TCMDC-134429] | -0.575
COc1ccc(NC(=O)c2ccc(-c3ccc(-c4cccnc4)cc3)c(C)c2)cc1OCCN(C)C [TCMDC-138989] | 38.05
CC(C)c1ccc(NC(=O)NC2CCN(CCCCCN(C)C(=O)/C=C/c3ccc(Cl)c(Cl)c3)C2)cc1 (stereo not shown) [TCMDC-139530] | -5.21
COc1ccc(C(=O)C2CCN(CCCCNC(=O)c3ccc(NC(=O)c4cc(Cl)cc(Cl)c4)cc3)CC2)cc1 [TCMDC-138228] | -14.09
COc1ccc(-c2ccc(NC(=O)c3cccc(C#N)c3)cc2)cc1CN1CCCN(C)CC1 [TCMDC-132531] | 38.42
CC(C)Nc1nc(NCCc2cnc[nH]2)nc(Nc2ccc(Oc3ccccc3)cc2)n1 [TCMDC-139746] | -7.765
CC(=O)Nc1ccc(C(=O)Nc2cccc(-c3cccc(-c4nc5c(C)cccc5[nH]4)c3)c2)cn1 [TCMDC-136830] | -4.811
O=C(Cc1cc(=O)oc2cc(O)ccc12)N1CCC(CN2CCC(c3c[nH]c4ccccc34)CC2)CC1 [TCMDC-139881] | 9.393
O=S(=O)(Nc1cccc(CCN2CCC(N3CCCCC3)CC2)c1)c1ccc(Oc2ccccc2)cc1 [TCMDC-134072] | 70.07
CCCOc1ccc(C(F)(F)F)cc1NC(=O)c1nc2nc(C)cc(C)n2n1 [TCMDC-125466] | -88.48
O=C(Nc1cccc(CN2CCCN(Cc3ccc4c(c3)OCO4)CC2)c1)c1cc2ccccc2s1 [TCMDC-141865] | 83.34
O=C(NCc1ccccc1)Nc1ccc(-c2ccc(-c3nc4ccc(C(F)(F)F)cc4[nH]3)cc2)cc1 [TCMDC-133157] | -8.983
CCOCn1c(-c2ccccc2)cc2c3c(N)nc(N)nc3ccc21 [TCMDC-137979] | 108.5
Cc1ccc(C)c2sc(N(CCCn3ccnc3)C(=O)C=Cc3cccs3)nc12 [TCMDC-124923] | 12.01
O=C(Nc1cccc2ccccc12)N1CCC(NS(=O)(=O)c2cccc(C(F)(F)F)c2)CC1 [TCMDC-139437] | -43.48
Cc1cc(N[C@@H](CC(C)C)C(=O)NCCc2ccccc2)nc(NCCc2cccs2)n1 [TCMDC-134816] | 67
CCn1c(Sc2ccc([N+](=O)[O-])c(C#N)c2)nnc1-c1cccc(Cl)c1 [TCMDC-135234] | 107.6
CC(C)(C(=O)Nc1ccc(C2CCC(NCC3CC3)CC2)c(Cl)c1)c1cccc(OC(F)F)c1 (stereo not shown) [TCMDC-134643] | 32
CC(C)(C)c1ccc(C(=O)Nc2ccc(NC(=O)c3ccc([N+](=O)[O-])o3)cc2)cc1 [TCMDC-123733] | -4.108
CNc1ccc(CNCc2cccc(-c3ccc(-c4nc5c(C)cccc5[nH]4)cc3)c2)cc1 [TCMDC-132979] | -24.36
CCOC(=O)c1c(-c2ccccc2)[nH]c2c(sc3ccccc32)c1=O [TCMDC-131540] | 7.736
CC(C)CNCc1cccc(-c2ccc(CN(C(=O)NC3CCCCC3)C3CCN(Cc4ccccc4)CC3)cc2)c1 [TCMDC-140634] | 102.1
CO/C(=C\C=C\c1cc2cc(Cl)c(Cl)cc2[nH]1)C(=O)NCCCN1CCN(c2cccc(O)c2)CC1 [TCMDC-139248] | 6.724

SMILES | % Inhibition [%]
Cc1[nH]n(-c2cccc(C(F)(F)F)c2)c(=O)c1-c1ccc(Cl)cc1 [TCMDC-124050] | 16.03
Cc1nc(N/C=C/c2ccc(O)cc2)cc(N2CCCC2)n1 [TCMDC-135162] | 20.32
COc1cccc(CNC[C@@H](O)[C@H](Cc2ccccc2)NC(=O)c2cc(C3CCCC3)cc(N3CCCCS3(=O)=O)c2)c1 [TCMDC-134523] | 42.74
O=C(NCCc1cccc(F)c1)c1ccc(N2CCN(c3ccncc3)CC2)cn1 [TCMDC-135153] | 19.99
CCN(CC)S(=O)(=O)c1ccc(CCOCCCCCNCC(O)c2cc(Cl)c(N)c(Cl)c2)s1 (stereo not shown) [TCMDC-132091] | 31.84
Nc1nc(N)c2c(ccc3nn(Cc4cccnc4)cc32)n1 [TCMDC-137968] | -0.02415
COc1cccc2cc(C(=O)N[C@@H](CC(C)C)C(=O)N[C@H](/C=N/NC(=O)N3CCN(C)CC3)CCc3ccccc3)oc12 [TCMDC-136052] | 37.67
CS(=O)(=O)c1ccc(CNCc2ccc(-c3ccc(-c4nc5ccc(F)cc5[nH]4)s3)cc2)cc1 [TCMDC-132900] | 4.618
CN1CCC(Oc2cc(CN3CC[C@H](NC(=O)c4ccc(Cl)c(Cl)c4)C3)ccc2I)C1 (stereo partly shown) [TCMDC-140266] | 15.84
COc1cccc(CN2CCC(CCOC(c3ccccc3)c3ccc(Cl)cc3)CC2)c1O (stereo not drawn) [TCMDC-136040] | -76.2
NC(N)=NN=C1C=Cc2cccc3cccc1c23 [TCMDC-137662] | -87.82
CN(C)Cc1cccc(-c2cc3c(-c4cnn(C)c4)c(Cl)cnc3[nH]2)c1 [TCMDC-134147] | -89.46
COc1ccc(NC(=O)C2c3ccccc3C(=O)N(C3CCCC3)C2c2cccs2)c(OC)c1 (stereo not shown) [TCMDC-125288] | -16.95
O=C(Nc1ccc(Cl)c(C(F)(F)F)c1)c1ccc(Cl)c([N+](=O)[O-])c1 [TCMDC-125647] | -24.24
Oc1ccc(CCNc2nc(NCCCOc3cccc(-c4ccccc4)c3)nc(N3CCNCC3)n2)cc1 [TCMDC-134043] | -9.264
Cc1nc2ccccc2n1C1CC2CCC(C1)N2CCCC1(c2ccccc2)CCN(C(=O)OCc2ccccc2)CC1 (stereo not shown) [TCMDC-138708] | 52.65
Nc1ccc2[nH]cc(C3CCN(CC4CCN(C(=O)/C=C/c5ccc(Cl)c(Cl)c5)CC4)CC3)c2n1 [TCMDC-140061] | 100.1
CN(C)CCCNc1ncnc2c1[nH]c1ccc(Cl)cc12 [TCMDC-124579] | 36.17
CC1(C)NC(N)=NC(=N)N1OCCSCCON1C(=N)N=C(N)NC1(C)C [TCMDC-131648] | 6.143
COc1ccc(-c2onc(C(F)(F)F)c2-c2ccc(Br)cc2)c(O)c1 [TCMDC-125235] | 3.062
CC(C)NC(C)(C)CN(Cc1ccc(-c2ccc(C(F)(F)F)cc2)cc1)C(=O)Cn1c(CCc2cccc(F)c2F)nc(=O)c2ccccc21 [TCMDC-141084] | 71.8

Reference: publication PMC4552634, “A New Set of Chemical Starting Points with Plasmodium falciparum Transmission-Blocking Potential for Antimalarial Drug Discovery” (PLoS ONE, 2015)
